Measured values taken from PubChem BioAssay.
Active and inactive are the calls of the source. Unless noted, no rule for the calls is given here.

What was measured:
[1] = system: XIP peptide (Xip251-270) binding; assay: XIP fragment 251-270 binding compounds – biochemical, small-molecule microarray, fluorescence 635/667 nm, 0.1 µg/mL protein, primary screen (AID 1182); details: fluorescent protein binding, 635 nm, higher = more signal, called active from +8 up or from −8 down
XIP peptide (Xip251-270) = assay: compounds binding XIP fragment 251-270 – biochemical, small-molecule microarray, fluorescence 635/667 nm, 0.5 µg/mL protein, primary screen (AID 1183); details: fluorescence 635 nm, higher = more signal
[2] = blood-stage malaria parasite viability loss – strain 3D7, DAPI fluorescence, 100 nL, primary screen (AID 1184);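 also: parasites grown inside human red blood cells in medium with human serum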; details: P. falciparum 3D7 growth, 3 d, higher = more signal
[3] = target: Homeobox protein Hox-A13 (Mus musculus) (UniProt Q62424); assay: disruptors of Hoxa13 oligonucleotide interaction – biochemical, fluorescence polarization, labeled oligonucleotide, primary screen (AID 1185); details: Hoxa13:DNA binding, 15 min, higher = more signal, called active from +8 up or from −8 down
[4] = blockers of DNA damage checkpoint Chk1 activation – imaging, HeLa, hydroxyurea, phospho-Chk1 antibody, percent positive cells, primary screen (AID 1186); details: hydroxyurea-induced phospho-Chk1 immunofluorescence imaging, higher = more signal
[5] = blockers of DNA damage checkpoint Chk1 activation – imaging, HeLa, hydroxyurea, phospho-Chk1 nuclear intensity, primary screen (AID 1187); details: hydroxyurea-induced phospho-Chk1 immunofluorescence imaging, higher = more signal

Chain of Homeobox protein Hox-A13 (Mus musculus) (Q62424 whole entry, looked up): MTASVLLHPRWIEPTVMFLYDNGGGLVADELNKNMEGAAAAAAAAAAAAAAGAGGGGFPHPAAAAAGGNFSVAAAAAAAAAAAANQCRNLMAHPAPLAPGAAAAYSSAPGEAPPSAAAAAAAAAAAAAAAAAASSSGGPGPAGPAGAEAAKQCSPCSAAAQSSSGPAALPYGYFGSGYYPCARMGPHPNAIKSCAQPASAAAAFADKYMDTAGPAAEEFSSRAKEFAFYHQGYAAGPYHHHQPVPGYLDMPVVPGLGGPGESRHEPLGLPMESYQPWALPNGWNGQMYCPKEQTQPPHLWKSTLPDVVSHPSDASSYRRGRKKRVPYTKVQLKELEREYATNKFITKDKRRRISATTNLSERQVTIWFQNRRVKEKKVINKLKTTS

C=C(/C(=C/C[C@H](OC(=O)c1ccncc1)c1ccccc1OCCO)c1cc(C(=O)OC)ccc1OC)C(C)C
composite z-score [1]: -0.0121 (inactive) | composite z-score (XIP peptide (Xip251-270)): 0.605 | z-score [2]: -2.85 | z-score [3]: -4.77 (inactive) | z-score [4]: -0.529 (inactive) | z-score [5]: -0.789 (inactive)

CCc1cccc(NC(=O)O[C@H]2[C@H](OC(=O)Nc3ccc4c(c3)OCO4)[C@H](OC(=O)Nc3ccc4c(c3)OCO4)[C@@H](OC)O[C@@H]2CO)c1
composite z-score [1]: 2.3 (inactive) | composite z-score (XIP peptide (Xip251-270)): 0.791 | z-score [2]: -2.26 | z-score [3]: -9.9 (active) | z-score [4]: -0.392 (inactive) | z-score [5]: -0.0612 (inactive)

CN(C)CCCCNC(=O)[C@H]1C[C@H]2C(=O)NCC(=O)N2[C@H]1c1cccc(OCCO)c1
composite z-score [1]: 0.329 (inactive) | composite z-score (XIP peptide (Xip251-270)): 0.129 | z-score [2]: 0.256 | z-score [3]: -1.62 (inactive) | z-score [4]: -0.46 (inactive) | z-score [5]: -0.538 (inactive)

CCOC(=O)C1=C(C(=O)OCC)N(S(=O)(=O)CC[Si](C)(C)C)[C@H](c2ccccc2)CC1
composite z-score [1]: -0.177 (inactive) | composite z-score (XIP peptide (Xip251-270)): 0.201 | z-score [2]: -1.81 | z-score [3]: -2.79 (inactive) | z-score [4]: -0.184 (inactive) | z-score [5]: -0.535 (inactive)

COCCOC(=O)N1C(=O)[C@@]2(c3cc(C#CC4(O)CCCCCC4)ccc31)[C@H](C(=O)NC[C@H](O)c1ccccc1)[C@H]1C(=O)O[C@H](c3ccccc3)[C@H](c3ccccc3)N1[C@@H]2c1ccc(O)cc1
composite z-score [1]: 0.273 (inactive) | composite z-score (XIP peptide (Xip251-270)): 0.78 | z-score [2]: -0.44 | z-score [3]: -1.8 (inactive) | z-score [4]: 0.302 (inactive) | z-score [5]: 0.487 (inactive)

CN(C)C(=O)[C@@]1(CCS(=O)(=O)c2ccccc2)N=C(c2ccc(OCCCO)cc2)O[C@H]1c1ccccc1N=[N+]=[N-]
composite z-score [1]: 0.266 (inactive) | composite z-score (XIP peptide (Xip251-270)): 0.723 | z-score [2]: -2.56 | z-score [3]: -5.61 (inactive) | z-score [4]: -0.268 (inactive) | z-score [5]: -0.701 (inactive)

NCCCC[C@@H]1NC(=O)[C@H]2C[C@@H](C(=O)NCc3ccc(F)cc3)[C@@H](c3ccc(O)cc3)N2C1=O
composite z-score [1]: 2.07 (inactive) | composite z-score (XIP peptide (Xip251-270)): 0.563 | z-score [2]: 0.338 | z-score [3]: -4.42 (inactive) | z-score [4]: -0.52 (inactive) | z-score [5]: -0.367 (inactive)

COC(=O)[C@@]1(CCS(=O)(=O)c2ccccc2)N=C(c2ccc(OCCCO)cc2)O[C@H]1c1ccccc1N=[N+]=[N-]
composite z-score [1]: 1.61 (inactive) | composite z-score (XIP peptide (Xip251-270)): 0.79 | z-score [2]: -1.98 | z-score [3]: -3.19 (inactive) | z-score [4]: -0.305 (inactive) | z-score [5]: -0.0592 (inactive)

[N-]=[N+]=NCc1ccccc1C[C@]1(C(=O)N2CCOCC2)N=C(c2ccc(OCCCO)cc2)O[C@H]1c1ccccc1CN=[N+]=[N-]
composite z-score [1]: 0.158 (inactive) | composite z-score (XIP peptide (Xip251-270)): 0.733 | z-score [2]: -2.28 | z-score [3]: 0.116 (inactive) | z-score [4]: -0.597 (inactive) | z-score [5]: -0.736 (inactive)

O=C1N(Cc2ccccc2)c2ccccc2[C@H]2OC(c3ccc(OCCCO)cc3)=N[C@@]12Cc1ccccc1
composite z-score [1]: 0.447 (inactive) | composite z-score (XIP peptide (Xip251-270)): 0.821 | z-score [2]: -2.41 | z-score [3]: -2.4 (inactive) | z-score [4]: -0.335 (inactive) | z-score [5]: -0.59 (inactive)

CCCCN1CC=CC23O[C@@H]4C=CCOC(=O)[C@@H]4[C@H]2C(=O)N(C(CO)C(C)C)[C@@H]3C1=O (stereo partly specified)
composite z-score [1]: -0.332 (inactive) | composite z-score (XIP peptide (Xip251-270)): -0.186 | z-score [2]: -0.156 | z-score [3]: -5.09 (inactive) | z-score [4]: 0.216 (inactive) | z-score [5]: 0.118 (inactive)

C=CCOC(=O)[C@H]1[C@@H]2C(=O)O[C@@H](c3ccccc3)[C@@H](c3ccccc3)N2[C@@H](c2ccc(OCCOC(=O)[C@@H]3C[C@@H]4C(=O)N[C@@H](CC(C)C)C(=O)N4[C@@H]3c3ccc(O)cc3)cc2)[C@]12C(=O)Nc1ccc(I)cc12
composite z-score [1]: 1.47 (inactive) | composite z-score (XIP peptide (Xip251-270)): 0.788 | z-score [2]: -1.79 | z-score [3]: 0.999 (inactive) | z-score [4]: -0.654 (inactive) | z-score [5]: 0.112 (inactive)

C=CCNC(=O)[C@H]1[C@@H]2C(=O)O[C@@H](c3ccccc3)[C@@H](c3ccccc3)N2[C@@H](c2ccc(O)cc2)[C@]12C(=O)Nc1ccc(C#CC3=CCCCC3)cc12
composite z-score [1]: 0.542 (inactive) | composite z-score (XIP peptide (Xip251-270)): 0.785 | z-score [2]: -0.51 | z-score [3]: 0.771 (inactive) | z-score [4]: -0.354 (inactive) | z-score [5]: -0.217 (inactive)

CCOC(=O)C1=CC[C@@H](c2ccc(F)cc2)N(S(=O)(=O)c2ccc(C)cc2)[C@H]1c1ccc([N+](=O)[O-])cc1
composite z-score [1]: 0.1 (inactive) | composite z-score (XIP peptide (Xip251-270)): 0.559 | z-score [2]: -1.8 | z-score [3]: 0.532 (inactive) | z-score [4]: 0.355 (inactive) | z-score [5]: 0.593 (inactive)

COc1ccc([Si](C)(C)[C@H]2[C@H](CCO)O[C@@]3(C(=O)N(Cc4ccc(N5CCOC5=O)cc4)c4ccccc43)[C@@H]2C)cc1
composite z-score [1]: 0.782 (inactive) | composite z-score (XIP peptide (Xip251-270)): 0.666 | z-score [2]: -2.76 | z-score [3]: -2.76 (inactive) | z-score [4]: -0.73 (inactive) | z-score [5]: -0.713 (inactive)

C=CCC(OC(C)=O)[C@@H]1[C@@H](N(Cc2ccc(-c3cccc(C(F)(F)F)c3)o2)C(=O)c2cccc3ccccc23)c2cc(OCCCO)ccc2N1C(=O)c1ccc2ccccc2c1 (stereo partly specified)
composite z-score [1]: 0.184 (inactive) | composite z-score (XIP peptide (Xip251-270)): -0.563 | z-score [2]: -2.73 | z-score [3]: -2.32 (inactive) | z-score [4]: -0.675 (inactive) | z-score [5]: -0.36 (inactive)

COc1ccc(NN2C(C(O)c3cc(C(F)(F)F)cc(C(F)(F)F)c3)C=CC3C(=O)N(C4CCCCC4)C(=O)C32)cc1 (stereo unspecified)
composite z-score [1]: 0.0376 (inactive) | composite z-score (XIP peptide (Xip251-270)): 0.752 | z-score [2]: -0.5 | z-score [3]: -3.31 (inactive) | z-score [4]: -1.14 (inactive) | z-score [5]: -2.01 (inactive)

COc1ccc([Si](C)(C)[C@@H]2[C@@H](CC(=O)N(CCO)Cc3ccccc3)O[C@]3(C(=O)N(Cc4ccc(N5CCC5=O)cc4)c4ccccc43)[C@H]2C)cc1
composite z-score [1]: 3.33 (inactive) | composite z-score (XIP peptide (Xip251-270)): 0.443 | z-score [2]: -0.767 | z-score [3]: -1.08 (inactive) | z-score [4]: 0.366 (inactive) | z-score [5]: 0.971 (inactive)

O=C1OCCC=C[C@H]2OC34C=CCN(c5ccc(Cl)cc5)C(=O)[C@H]3N(CCO)C(=O)[C@@H]4C12 (stereo partly specified)
composite z-score [1]: -0.379 (inactive) | composite z-score (XIP peptide (Xip251-270)): 0.561 | z-score [2]: -0.136 | z-score [3]: -5.37 (inactive) | z-score [4]: -0.399 (inactive) | z-score [5]: -0.576 (inactive)

CN(C)CCCC[C@@H]1NC(=O)[C@H]2C[C@@H](C(=O)O)[C@@H](c3cccc(OCCO)c3)N2C1=O
composite z-score [1]: 0.432 (inactive) | composite z-score (XIP peptide (Xip251-270)): 0.288 | z-score [2]: -0.133 | z-score [3]: -1.71 (inactive) | z-score [4]: -0.791 (inactive) | z-score [5]: -0.55 (inactive)

CC(=O)c1ccc(C(O)C2C=CC3C(=O)NC(=O)C3N2Nc2ccc(Cl)cc2Cl)cc1 (stereo unspecified)
composite z-score [1]: 0.187 (inactive) | composite z-score (XIP peptide (Xip251-270)): 0.02 | z-score [2]: -0.677 | z-score [3]: -5.84 (inactive) | z-score [4]: 0.173 (inactive) | z-score [5]: 0.588 (inactive)

C=CCC(OC(C)=O)[C@@H]1[C@@H](N(Cc2ccc(-c3cccc(C(F)(F)F)c3)o2)C(=O)Cc2ccc(F)cc2)c2cc(OCCCO)ccc2N1C(=O)c1ccc2ccccc2c1 (stereo partly specified)
composite z-score [1]: -0.502 (inactive) | composite z-score (XIP peptide (Xip251-270)): -0.669 | z-score [2]: -0.681 | z-score [3]: -1.3 (inactive) | z-score [4]: 0.627 (inactive) | z-score [5]: 0.835 (inactive)

COCCCNC(=O)[C@@]1(Sc2ccc(C)cc2)CC(=O)N(C2CCCCC2)[C@@H]1c1ccc(CO)cc1I
composite z-score [1]: -0.159 (inactive) | composite z-score (XIP peptide (Xip251-270)): 0.736 | z-score [2]: -1.39 | z-score [3]: -5.66 (inactive) | z-score [4]: 0.46 (inactive) | z-score [5]: 0.268 (inactive)

COc1ccc(C#Cc2ccc3c(c2)[C@]2(C(=O)N3)[C@H](C(=O)Nc3nc4ccccc4s3)[C@H]3C(=O)O[C@H](c4ccccc4)[C@H](c4ccccc4)N3[C@@H]2c2ccc(OCCO)cc2)cc1
composite z-score [1]: -0.509 (inactive) | composite z-score (XIP peptide (Xip251-270)): 0.782 | z-score [2]: -0.668 | z-score [3]: 1.71 (inactive) | z-score [4]: 0.218 (inactive) | z-score [5]: -0.0348 (inactive)

COC(=O)[C@@]1(Cc2ccccc2)[C@@H]2[C@@H](CC(=O)[C@H]2CC(=O)C(=O)N(C)C)CN1C(=O)c1ccccc1
composite z-score [1]: -0.282 (inactive) | composite z-score (XIP peptide (Xip251-270)): -0.0913 | z-score [2]: -1.23 | z-score [3]: -4.98 (inactive) | z-score [4]: 0.273 (inactive) | z-score [5]: 0.082 (inactive)

C=CCOC(=O)[C@@H]1[C@H]2C(=O)O[C@H](c3ccccc3)[C@H](c3ccccc3)N2[C@H](c2ccc(OCCOC(=O)[C@H]3C[C@H]4C(=O)NCC(=O)N4[C@H]3c3ccc(O)cc3)cc2)[C@@]12C(=O)Nc1ccc(I)cc12
composite z-score [1]: 1.34 (inactive) | composite z-score (XIP peptide (Xip251-270)): 0.868 | z-score [2]: -1.69 | z-score [3]: 1.52 (inactive) | z-score [4]: -0.804 (inactive) | z-score [5]: -0.762 (inactive)
